In PubChem BioAssay (EPA / NIEHS) one finds outcome data, which are given here for 23 compounds.

Each structure is given as a SMILES string. Records with an inconclusive call do not appear. Activity calls are given as the source filed them. The calls were made as follows: active = hit-call score of the fitted dose curve at least 0.9, where 1 is the maximum; inconclusive = response in the unintended direction; inactive = score below 0.9.

Sequence of Cellular tumor antigen p53 (Homo sapiens) (P04637 whole entry, looked up): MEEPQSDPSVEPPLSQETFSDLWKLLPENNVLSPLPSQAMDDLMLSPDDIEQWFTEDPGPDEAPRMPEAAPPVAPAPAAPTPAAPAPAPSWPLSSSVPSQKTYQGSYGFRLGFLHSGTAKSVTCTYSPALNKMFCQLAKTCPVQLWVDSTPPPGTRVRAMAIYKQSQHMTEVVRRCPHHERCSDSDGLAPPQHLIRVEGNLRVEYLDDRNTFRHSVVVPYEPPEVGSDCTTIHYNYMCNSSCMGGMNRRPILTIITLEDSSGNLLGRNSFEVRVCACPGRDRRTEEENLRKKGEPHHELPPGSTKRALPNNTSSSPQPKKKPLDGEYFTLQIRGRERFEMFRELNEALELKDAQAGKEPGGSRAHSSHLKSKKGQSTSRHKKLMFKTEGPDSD

This test addresses Cellular tumor antigen p53 (Homo sapiens) (UniProt P04637). The experiment in a line: TOX21_p53_BLA_p2_ratio: Tox21 HCT-116 p53 Agonism Beta-lactamase Assay, Ratio, Phase 2 (AID 2283592). An outline of the steps:
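In this cell-based reporter format, HCT116 cells were dosed with chemicals delivered from DMSO by 217-fold dilution and incubated 16 h at 37C. Emission at 460 and 530 nm after 2 h CCF4-AM loading provided the ratio, fitted upward versus DMSO.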
Turning to `CC(=O)OCC(=O)[C@@]1(O)CC[C@H]2[C@@H]3CCC4=CC(=O)C=C[C@]4(C)[C@@]3(F)[C@@H](O)C[C@@]21C`, the result was inactive.

Take `CN(C)CCC(c1ccccc1)c1ccccn1` (stereo not drawn): the result was inactive.

Regarding `C=C(C)C(=O)OCC[N+](C)(C)C`, the outcome was inactive.

Regarding `CN1c2cc(O)c(N=NC(N)=O)cc2CC1S(=O)(=O)O` (stereo not drawn), the outcome was inactive.

As to `CCNc1cc(O)ccc1C`, the outcome was inactive.

On to `C=CCOc1cc(Cl)ccc1C(=O)NCCN(CC)CC`, for which the result was inactive.

Consider `CCOC(=N)CC(=O)OCC`, for which the result was inactive.

On to `CCC(C)(C)C`, for which the result was inactive.

With `O=c1[nH]cnc2nc[nH]c12`, the outcome was inactive.

On to `CCCc1ncc(C[n+]2ccccc2C)c(N)n1`, for which the result was inactive.

`Cc1cc(C(=O)NCCc2ccc(S(=O)(=O)NC(=O)NN3CCCCCC3)cc2)no1`: the result was inactive.

As for `CCn1c2ccccc2c2cc([N+](=O)[O-])ccc21`, the result was inactive.

For `OC[C@@H](O)C(O)[C@@H](O)CO` (stereo partly drawn), the outcome was inactive.

For the compound `NS(=O)(=O)c1cc2c(cc1Cl)NC(CC1CCCC1)NS2(=O)=O` (stereo not drawn), the outcome was inactive.

Take `CCCCCCN`: the outcome was inactive.

Take `CC(=O)[C@H]1CC[C@H]2[C@@H]3C[C@H](C)C4=CC(=O)CC[C@]4(C)[C@H]3[C@@H](O)C[C@]12C`: the outcome was inactive.

For the compound `Cc1c(Cn2ccnc2)c2ccccc2n1CCC(=O)O`, the outcome was inactive.

As to `N[C@H](C(=O)O)c1ccc(O)cc1`, the outcome was inactive.

Turning to `O=c1[nH]c(=O)c2ccccc2o1`, the result was inactive.

With `COc1ccc(/C=C/C(=O)Nc2ccccc2C(=O)O)cc1OC`, the outcome was inactive.

As to `O=[N+]([O-])c1ccc(/C=N\O)o1`, the outcome was inactive.

For `C=CCCCCCCCCCCCCCCCC`, the outcome was inactive.

In the case of `CC(=O)SC[C@@H](C)C(=O)N1CCC[C@H]1C(=O)N[C@@H](Cc1ccccc1)C(=O)O`, the outcome was inactive.
